The source made the active and inactive calls. The calls were made as follows: active = hit-call score of the fitted dose curve at least 0.9, where 1 is the maximum; inactive = score below 0.9.
Legend:
[1] = ATG_CRE_CIS: Attagene CIS-FACTORIAL HepG2 Assay for human cAMP Responsive Element (CRE) binding protein 3 (AID 2282926); details: HepG2 CRE cis-reporter, Attagene multiplexed mRNA; actives raise or lower the signal
How it was run: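 We dosed HepG2 cells bearing multiple cis-promoter reporter units for 24 h and measured reporter mRNA by RT-PCR with capillary electrophoresis detection. Bidirectional concentration-response fitting used DMSO as negative control.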

[2] = biological target: CCAAT/enhancer-binding protein beta (Homo sapiens) (UniProt P17676); test: ATG_C_EBP_CIS: Attagene CIS-FACTORIAL HepG2 Assay for human CCAAT/Enhancer Binding Protein (C/EBP) beta (AID 2282927); details: HepG2 Attagene cis-factorial transcription factor reporter; actives raise or lower the signal
How it was run: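 Chemical-treated HepG2 cells (24 h) bearing cis-regulated reporter constructs were processed for total RNA, then reverse transcription, PCR amplification, fluorescent primer extension and fragment analysis; gain- and loss-of-signal were fitted against DMSO.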

[3] = ATG_CMV_CIS: Attagene CIS-FACTORIAL HepG2 Assay for human CMV (Internal Marker) (AID 2282928); details: HepG2 CMV promoter reporter, transcription factor profiling; actives raise or lower the signal;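 also: endpoint acts as a background internal control marker rather than a target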
How it was run: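 Cell system: HepG2, transiently transfected multiple reporter units under cis promoters. Exposure: 24 h. Detection: RT-PCR, FAM labeling, HpaI digestion, capillary electrophoresis. Analysis: bidirectional, DMSO baseline.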

[4] = ATG_DR4_LXR_CIS: Attagene CIS-FACTORIAL HepG2 Assay for human Liver X Receptor (LXR), DR4 submotif (AID 2282929); details: HepG2 Attagene DR4 cis-reporter, mRNA transcription; actives raise or lower the signal
How it was run: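 Measures endogenous transcription factor activity via a DR4-driven reporter transcript in human HepG2 cells. Compounds incubated 24 h; mRNA quantified by RT-PCR and capillary electrophoresis, analysed as gain or loss of signal versus DMSO.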

[5] = ATG_AP_1_CIS: Attagene CIS-FACTORIAL HepG2 Assay for human Activator Protein 1 (AP-1) (AID 2282931); details: HepG2 Attagene cis-factorial AP-1 reporter mRNA; actives raise or lower the signal
How it was run: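 Bidirectional concentration-response fitting against DMSO controls. Underlying signal: reporter mRNA from cis-promoter constructs in transiently transfected HepG2, measured after 24 h by RT-PCR and capillary electrophoresis.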

[6] = ATG_AP_2_CIS: Attagene CIS-FACTORIAL HepG2 Assay for human Activator Protein 2 (AP-2) (AID 2282932); details: HepG2 AP-2 cis-reporter, Attagene transcription factor profiling; actives raise or lower the signal
How it was run: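 Bidirectional curve fitting against DMSO was applied to reporter mRNA signals from HepG2 cells 24 h after dosing. Cis-promoter reporter units, transiently transfected, were read by RT-PCR plus capillary electrophoresis.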

[7] = ATG_BRE_CIS: Attagene CIS-FACTORIAL HepG2 Assay for human Bone Morphogenetic Protein (BMP) Response Element (BRE) (AID 2282933); details: HepG2 BMP response element reporter, Attagene transcription factor profiling; actives raise or lower the signal
How it was run: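 Endogenous transcription factor activity read in transiently transfected HepG2 cells after 24 h chemical exposure. Bidirectional curve fitting against DMSO; readout is reporter transcript level by RT-PCR with capillary electrophoresis of labelled products.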

[8] = biological target: Retinoic acid receptor alpha (Homo sapiens) (UniProt P10276); test: ATG_DR5_RAR_CIS: Attagene CIS-FACTORIAL HepG2 Assay for human Retinoic Acid Receptor Alpha (RARE), DR5 submotif (AID 2282934); details: HepG2 Attagene cis-factorial RARE DR5 reporter, mRNA; actives raise or lower the signal;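 as to AC50: reporter responds to endogenous RAR alpha beta and gamma in HepG2 not RARA alone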
How it was run: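 Transfected HepG2 reporter cells are exposed to chemicals for 24 h. Then RNA is extracted and the DR5 element reporter transcript is measured by RT-PCR and capillary electrophoresis, with bidirectional curve fitting relative to DMSO.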

[9] = biological target: Aryl hydrocarbon receptor (Homo sapiens) (UniProt P35869); test: ATG_Ahr_CIS: Attagene CIS-FACTORIAL HepG2 Assay for human Aryl Hydrocarbon Receptor (Ahr) (AID 2282930); details: HepG2 AhR cis-factorial reporter transcription; actives raise or lower the signal
How it was run: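 Following 24 h of chemical dosing, transfected HepG2 liver cells with cis-driven reporter units were lysed for RNA; reporter mRNA was quantified via RT-PCR and capillary electrophoresis, and responses fitted bidirectionally from DMSO.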

Measured: AC50

Aryl hydrocarbon receptor (Homo sapiens), sequence (P35869 whole entry, looked up): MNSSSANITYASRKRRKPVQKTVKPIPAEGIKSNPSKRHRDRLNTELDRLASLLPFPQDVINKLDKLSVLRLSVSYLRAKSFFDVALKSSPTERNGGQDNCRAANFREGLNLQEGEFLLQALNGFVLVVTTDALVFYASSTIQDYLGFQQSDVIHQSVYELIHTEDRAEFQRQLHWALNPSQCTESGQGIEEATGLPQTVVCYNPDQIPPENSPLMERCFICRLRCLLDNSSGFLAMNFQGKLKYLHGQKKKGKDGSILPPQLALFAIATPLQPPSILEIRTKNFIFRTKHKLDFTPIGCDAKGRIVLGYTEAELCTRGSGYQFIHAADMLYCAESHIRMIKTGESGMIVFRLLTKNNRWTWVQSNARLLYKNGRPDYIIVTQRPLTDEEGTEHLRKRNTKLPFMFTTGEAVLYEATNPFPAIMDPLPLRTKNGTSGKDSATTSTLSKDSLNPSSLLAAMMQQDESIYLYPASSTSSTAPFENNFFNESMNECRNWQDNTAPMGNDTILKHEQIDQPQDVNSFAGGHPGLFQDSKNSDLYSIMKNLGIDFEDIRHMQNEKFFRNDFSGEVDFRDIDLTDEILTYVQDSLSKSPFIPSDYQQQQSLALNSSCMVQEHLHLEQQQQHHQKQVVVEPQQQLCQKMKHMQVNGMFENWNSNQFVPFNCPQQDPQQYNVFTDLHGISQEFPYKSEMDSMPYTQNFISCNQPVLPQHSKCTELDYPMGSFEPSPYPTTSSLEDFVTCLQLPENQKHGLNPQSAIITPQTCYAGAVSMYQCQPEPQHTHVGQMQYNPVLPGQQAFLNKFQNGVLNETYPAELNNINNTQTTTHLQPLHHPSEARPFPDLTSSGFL
CCAAT/enhancer-binding protein beta (Homo sapiens), sequence (P17676 whole entry, looked up, the tested form may be a part): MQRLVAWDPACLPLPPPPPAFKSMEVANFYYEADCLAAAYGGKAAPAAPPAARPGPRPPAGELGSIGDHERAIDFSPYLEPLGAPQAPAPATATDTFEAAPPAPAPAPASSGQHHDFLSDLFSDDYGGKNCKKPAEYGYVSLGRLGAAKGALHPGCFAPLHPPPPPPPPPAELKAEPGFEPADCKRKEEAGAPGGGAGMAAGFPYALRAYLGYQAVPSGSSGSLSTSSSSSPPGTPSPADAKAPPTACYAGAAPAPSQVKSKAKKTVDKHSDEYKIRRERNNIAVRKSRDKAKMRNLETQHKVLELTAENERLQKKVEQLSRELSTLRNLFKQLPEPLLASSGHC
Retinoic acid receptor alpha (Homo sapiens), sequence (P10276 whole entry, looked up): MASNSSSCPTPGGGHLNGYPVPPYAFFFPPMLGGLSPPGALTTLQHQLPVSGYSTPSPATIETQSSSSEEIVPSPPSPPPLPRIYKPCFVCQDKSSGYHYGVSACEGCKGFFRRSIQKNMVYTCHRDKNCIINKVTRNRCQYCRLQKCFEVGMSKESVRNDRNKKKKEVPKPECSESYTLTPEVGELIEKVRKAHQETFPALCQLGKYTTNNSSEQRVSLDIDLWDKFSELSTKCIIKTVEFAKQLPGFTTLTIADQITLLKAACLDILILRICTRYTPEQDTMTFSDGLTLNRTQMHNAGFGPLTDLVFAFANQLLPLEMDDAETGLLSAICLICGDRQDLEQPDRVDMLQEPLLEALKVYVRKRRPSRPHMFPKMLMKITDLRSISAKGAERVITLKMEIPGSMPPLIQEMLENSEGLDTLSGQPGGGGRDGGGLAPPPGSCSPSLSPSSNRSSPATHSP

CC(=O)CCc1ccc(O)cc1
not listed: [8] | [9]
inactive: all other assays above

COc1ccc(OC)cc1
not listed: [8] | [9]
inactive: all other assays above

CCCCCc1cccc(=O)o1
not listed: [8] | [9]
inactive: all other assays above

CCCCOC(=O)C(C)OC(=O)CCC (centres undefined)
not listed: [9]
inactive: all other assays above

CC1=C(C=O)C(C)(C)CCC1
not listed: [8] | [9]
inactive: all other assays above

O=C(C=Cc1ccccc1)OCCCc1ccccc1
not listed: [6] | [9]
inactive: all other assays above

Nc1ccc(O)c(N)c1
active: [7] 42.2 µM
not listed: [9]
inactive: all other assays above

[Na+]
not listed: [8] | [9]
inactive: all other assays above

CCC(=O)OC(C)(C)C1CC=C(C)CC1 (centres undefined)
not listed: [9]
inactive: all other assays above

CC/C=C\CCOC(=O)C(C)C
not listed: [8] | [9]
inactive: all other assays above

C=CCOCC(O)CO (centres undefined)
active: [2] 100 µM
not listed: [8] | [9]
inactive: all other assays above

CCCCOCCOC(=O)c1ccccc1C(=O)OCCOCCCC
active: [4] 55.8 µM
not listed: [8] | [9]
inactive: all other assays above

CCOC(=O)C(=O)OCC
not listed: [9]
inactive: all other assays above

O=C(O)c1ccccc1O
not listed: [9]
inactive: all other assays above

CC(=O)CCC(=O)O
not listed: [6] | [8] | [9]
inactive: all other assays above

C=C(C)C(N)=O
not listed: [9]
inactive: all other assays above

CC(C)Cc1ccccc1
not listed: [9]
inactive: all other assays above

CC12CCC(C1)C(C)(C)C2O (centres undefined)
not listed: [5] | [9]
inactive: all other assays above

CC/C=C\CCOC(C)OCC (centres undefined)
not listed: [5] | [8] | [9]
inactive: all other assays above

CC(=O)C1C(=O)C=C(C)OC1=O (centres undefined)
not listed: [5] | [9]
inactive: all other assays above

Nc1ccn([C@H]2CC[C@@H](CO)O2)c(=O)n1
not listed: [3] | [8] | [9]
inactive: all other assays above

CC(=O)CC(C)(C)C1CCCCC1
not listed: [3] | [8] | [9]
inactive: all other assays above

CCCCCCCCCCCCN1CCOCC1
inactive: [1] | [2] | [9]
active: [4] 60.5 µM | [5] 51.8 µM | [7] 47.7 µM

C1=COCCC1
not listed: [3] | [9]
inactive: all other assays above

Cc1cc(O)c2c(c1)C(=O)c1cc(O)cc(O)c1C2=O
inactive: [5]
active: [1] 8.7 µM | [2] 12.5 µM | [4] 44.8 µM | [9] 25.3 µM | [7] 9.2 µM | [8] 17.6 µM

CC(CO)c1ccccc1 (centres undefined)
not listed: [3] | [8] | [9]
inactive: all other assays above

CCCCCC#CC(=O)OC
not listed: [3] | [8] | [9]
inactive: all other assays above

COc1ccc(N)c(C)c1
inactive: [1] | [2] | [4] | [9] | [6]
active: [7] 151 µM

C=C1CC[C@H]2O[C@]2(C)CC[C@@H]2[C@@H]1CC2(C)C
not listed: [3] | [8]
inactive: all other assays above

CCCCCCOc1ccc(O)cc1
inactive: [1] | [2] | [9] | [6] | [7]
active: [4] 44.1 µM

CCCCCCCCOC(C)=O
not listed: [3] | [6] | [8]
inactive: all other assays above

CCCCCCCCOC(=O)c1ccc(O)cc1
not listed: [5] | [9]
inactive: all other assays above

CCC(C)COC(=O)CC(C)C (centres undefined)
not listed: [3]
inactive: all other assays above

CCC=C(C)C=O
not listed: [3] | [5] | [8]
inactive: all other assays above

COc1ccc(C(C)=O)cc1
not listed: [3] | [8] | [9]
inactive: all other assays above

CCCCCCCC1CCCC1=O (centres undefined)
not listed: [3] | [6] | [8]
inactive: all other assays above

Cc1ccncc1
not listed: [5] | [9]
inactive: all other assays above

O=C(O)CS
not listed: [5] | [8] | [9]
inactive: all other assays above

CC1(C)CC(N)CC(C)(CN)C1 (centres undefined)
not listed: [6] | [9]
inactive: all other assays above

CC1=CC(O)CC(C)(C)C1 (centres undefined)
active: [9] 44.9 µM
not listed: [3]
inactive: all other assays above

CCCCCCC(C)O (centres undefined)
inactive: [1] | [2] | [4] | [5] | [7]

CC(=O)OC(C)(C)C1CC=C(C)CC1 (centres undefined)
active: [9] 8.48 µM
not listed: [3]
inactive: all other assays above

O=C1CCCCCCCCCCCC(=O)OCCO1
not listed: [3] | [8]
inactive: all other assays above

CN(C)CCC=C1c2ccccc2CCc2ccccc21
inactive: [2] | [9] | [6] | [7]
active: [1] 33.4 µM | [4] 27 µM

CCCCC/C=C\C=C\C(=O)OCC
active: [1] 58.8 µM | [4] 55.1 µM
inactive: [2] | [5] | [6] | [7]

CCC(=O)OCC=Cc1ccccc1
not listed: [5] | [8] | [9]
inactive: all other assays above

N=C1N=C(N)c2ccccc21
active: [4] 100 µM
not listed: [3] | [8]
inactive: all other assays above

OC[C@@H](O)[C@H](O)[C@@H](O)[C@@H](O)CO
not listed: [3] | [6] | [8]
inactive: all other assays above

O=S(=O)(O)c1cc(S(=O)(=O)O)c2c(N=Nc3ccccc3)c(O)ccc2c1
not listed: [3] | [8]
inactive: all other assays above

CCCCCCCOC(C)=O
not listed: [3] | [9]
inactive: all other assays above

CCO[Si](CC)(OCC)OCC
active: [4] 155 µM
inactive: [1] | [2] | [9] | [6] | [7]

CC(C)=CC(=O)O
not listed: [5] | [8] | [9]
inactive: all other assays above

CN(C)C
not listed: [2] | [8]
inactive: all other assays above

CC(C)(C)c1ccc(S)cc1
not listed: [2] | [5] | [8]
inactive: all other assays above

CCOCC(C)O (centres undefined)
not listed: [2] | [8]
inactive: all other assays above

Cc1cccc(O)c1
not listed: [2] | [8]
inactive: all other assays above

CCC(C)(CCCC(C)C)OC(C)=O (centres undefined)
inactive: [1] | [3] | [4] | [5] | [7]
active: [9] 71.4 µM

C=C(C)C(=O)OCCC(C)OC(=O)C(=C)C (centres undefined)
not listed: [2] | [6] | [9]
inactive: all other assays above

C=C(C)CCCC(C)CCO (centres undefined)
not listed: [2]
inactive: all other assays above

CC1=CCC(=C(C)C)CC1
inactive: [1] | [2] | [4] | [6] | [7]

CC(C)(O)CCc1ccccc1
not listed: [2] | [8] | [9]
inactive: all other assays above

O=c1cc[nH]cc1
not listed: [2] | [8]
inactive: all other assays above

NC(=O)c1cnccn1
not listed: [2] | [6] | [8]
inactive: all other assays above

O=C(O)c1cc2ccccc2cc1O
active: [9] 4.5 µM
not listed: [2]
inactive: all other assays above

O=C(O)C1=NN(c2ccc(S(=O)(=O)O)cc2)C(=O)C1
not listed: [2] | [5]
inactive: all other assays above

C=CCCCCCCCCC(=O)OCC
not listed: [2] | [8] | [9]
inactive: all other assays above
